Source: PubChem BioAssay (Tox21)
Records with an inconclusive call do not appear. Where a call stands in place of a potency, no number is given. Unmarked numbers belong to inactive results. Calls of active or inactive are those of the source. Unless noted, calls come from the whole dose curve.

System: not listed separately
Assay: p53 small molecule agonists, cell-based qHTS assay: qHTS cell viability counter screen (AID 1963581); note: nearly all actives have a fitted effect of over 45% in size
Details: p53RE-bla HCT-116 viability, ATP luminescence, 16 h; series mostly up to 66 µM
Summary of the method: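 Viability was counter-screened in parallel with the p53 agonist reporter by measuring intracellular ATP luminescence in the same HCT-116 p53RE-bla wells after 16 h compound treatment at 37 C.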

Row | SMILES | Potency | activity change, negative = cytotoxicity
1 | CC(C)COC(=O)c1ccc(N)cc1 | inactive | –
2 | CCCc1cc(C(N)=S)ccn1 | inactive | –
3 | CCCCCCCCCCCCCCO | inactive | –
4 | CCO/C([O-])=N/c1c[n+](N2CCOCC2)no1 | inactive | –
5 | O=C(O)c1ccco1 | inactive | –
6 | CSc1cnccn1 | inactive | –
7 | CCCCCCCOC(C)=O | inactive | –
8 | NS(=O)(=O)c1ccc(NC(=O)CCC(=O)O)cc1 | inactive | –
9 | COc1ccc(C(=O)CC(=O)c2ccc(C(C)(C)C)cc2)cc1 | inactive | –
10 | CCO[Si](OCC)(OCC)c1ccccc1 | inactive | –
11 | CCC1COC(=O)O1 (centres undefined) | inactive | –
12 | CC(C)(C)c1ccc(CCC=O)cc1 | inactive | –
13 | FC(F)(F)c1cccc(Cl)c1 | inactive | –
14 | IC(I)I | inactive | –
15 | Cc1cccc(Cl)c1 | inactive | –
16 | CC1=CCC(C(C)C)=CC1 | inactive | –
17 | CC1(C)C(C=C(Cl)Cl)C1C(=O)OCc1cccc(Oc2ccccc2)c1 (centres undefined) | inactive | –
18 | CCCOCCOCCOCCO | inactive | –

Row | SMILES | Potency | activity change, negative = cytotoxicity
19 | N=C(N)c1ccc2cc(OC(=O)c3ccc(N=C(N)N)cc3)ccc2c1 | inactive | –
20 | O=[N+]([O-])c1ccc(F)cc1F | inactive | –
21 | CC(=O)N(c1onc(C)c1C)S(=O)(=O)c1ccc(N)cc1 | inactive | –
22 | OC[C@H]1O[C@@H](O[C@H]2[C@H](O)[C@@H](O)[C@H](O)O[C@@H]2CO)[C@H](O)[C@@H](O)[C@H]1O | inactive | –
23 | c1ccc2c(c1)CCC2 | inactive | –
24 | CN(C)c1ccc(/C=C/c2ccc([N+](=O)[O-])cc2)cc1 | – | -1.3% [at 5.99 µM]
25 | NCCC(O)(P(=O)(O)O)P(=O)(O)O | inactive | –
26 | CO[Si](OC)(OC)c1ccccc1 | inactive | –
27 | O=C(c1ccc(Cl)cc1)c1ccc(Cl)cc1 | inactive | –
28 | CC[C@H]1CN2CCc3cc(OC)c(OC)cc3[C@@H]2C[C@@H]1C[C@H]1NCCc2cc(OC)c(OC)cc21 | inactive | –
29 | CC(C)c1cccc(O)c1 | inactive | –
30 | COc1cccc(OC)c1C(=O)N[C@@H]1C(=O)N2[C@@H]1SC(C)(C)[C@@H]2C(=O)O | inactive | –
31 | O=P(OC(CCl)CCl)(OC(CCl)CCl)OC(CCl)CCl | inactive | –
32 | CC/C=C\CC1=C(C)CCC1=O | inactive | –
33 | CCC(C)S (centres undefined) | – | 10.6% [at 2.33 µM]
34 | c1ccc2c(c1)CCc1ccccc1N2 | inactive | –
35 | CCCCOC(=O)C(C)OC(=O)CCC (centres undefined) | inactive | –
36 | CCCC=O | inactive | –

System: not listed separately
Assay: p53 small molecule agonists, cell-based qHTS assay (AID 1963582; active = well fitted activation curve with a large enough effect in the signal ratio in the repeat runs, not every such curve was filed as active; the % refers to the signal ratio)
Details: HCT-116 p53RE-bla reporter, beta-lactamase FRET ratio, 16 h; series mostly up to 66 µM
Summary of the method: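 Cells carrying a p53-responsive bla reporter are treated with test compounds for 16 h at 37 C; beta-lactamase activity is then detected with LiveBLAzer B/G FRET substrate after 2 h at room temperature.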

Row | SMILES | Potency | activation
37 | CC(C)COC(=O)c1ccc(N)cc1 | inactive | –
38 | CCCc1cc(C(N)=S)ccn1 | inactive | –
39 | CCCCCCCCCCCCCCO | inactive | –
40 | CCO/C([O-])=N/c1c[n+](N2CCOCC2)no1 | inactive | –
41 | O=C(O)c1ccco1 | inactive | –
42 | CSc1cnccn1 | inactive | –
43 | CCCCCCCOC(C)=O | inactive | –
44 | CCc1cnc(C(=O)O)c(C(=O)O)c1 | inactive | –
45 | NS(=O)(=O)c1ccc(NC(=O)CCC(=O)O)cc1 | inactive | –
46 | COc1ccc(C(=O)CC(=O)c2ccc(C(C)(C)C)cc2)cc1 | inactive | –
47 | CCO[Si](OCC)(OCC)c1ccccc1 | inactive | –
48 | CCC1COC(=O)O1 (centres undefined) | inactive | –
49 | FC(F)(F)c1cccc(Cl)c1 | inactive | –
50 | IC(I)I | inactive | –
51 | Cc1cccc(Cl)c1 | inactive | –
52 | CC1=CCC(C(C)C)=CC1 | inactive | –
53 | CC1(C)C(C=C(Cl)Cl)C1C(=O)OCc1cccc(Oc2ccccc2)c1 (centres undefined) | inactive | –
54 | CCCOCCOCCOCCO | inactive | –

Row | SMILES | Potency | activation
55 | N=C(N)c1ccc2cc(OC(=O)c3ccc(N=C(N)N)cc3)ccc2c1 | inactive | –
56 | O=[N+]([O-])c1ccc(F)cc1F | inactive | –
57 | CC(=O)N(c1onc(C)c1C)S(=O)(=O)c1ccc(N)cc1 | inactive | –
58 | OC[C@H]1O[C@@H](O[C@H]2[C@H](O)[C@@H](O)[C@H](O)O[C@@H]2CO)[C@H](O)[C@@H](O)[C@H]1O | inactive | –
59 | c1ccc2c(c1)CCC2 | inactive | –
60 | CN(C)c1ccc(/C=C/c2ccc([N+](=O)[O-])cc2)cc1 | – | -2.24% [at 5.99 µM]
61 | NCCC(O)(P(=O)(O)O)P(=O)(O)O | inactive | –
62 | CO[Si](OC)(OC)c1ccccc1 | inactive | –
63 | O=C(c1ccc(Cl)cc1)c1ccc(Cl)cc1 | inactive | –
64 | CC[C@H]1CN2CCc3cc(OC)c(OC)cc3[C@@H]2C[C@@H]1C[C@H]1NCCc2cc(OC)c(OC)cc21 | inactive | –
65 | CC(C)c1cccc(O)c1 | inactive | –
66 | COc1cccc(OC)c1C(=O)N[C@@H]1C(=O)N2[C@@H]1SC(C)(C)[C@@H]2C(=O)O | inactive | –
67 | O=P(OC(CCl)CCl)(OC(CCl)CCl)OC(CCl)CCl | inactive | –
68 | CC/C=C\CC1=C(C)CCC1=O | inactive | –
69 | CCC(C)S (centres undefined) | – | -0.925% [at 2.33 µM]
70 | c1ccc2c(c1)CCc1ccccc1N2 | inactive | –
71 | CCCCOC(=O)C(C)OC(=O)CCC (centres undefined) | inactive | –
72 | CCCC=O | inactive | –

Molecular target: 5-hydroxytryptamine receptor 2A (Homo sapiens) (UniProt P28223)
Assay: 5-hydroxytryptamine receptor 2A (HTR2A) small molecule antagonists, cell-based qHTS assay (AID 1963586); note: nearly all actives have a fitted effect of over 45% in size
Details: HTR2A-CHO cells, DOI-induced calcium flux, fluorescence; series mostly up to 61.5 µM
Summary of the method: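 CHO cells stably expressing human HTR2A were plated for 18 h at 37 C, then loaded with calcium dye for 1 h. Compounds were preincubated 5 min at room temperature before DOI (4 nM solution) was added. Kinetic fluorescence was read for 3 min.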

Chain of 5-hydroxytryptamine receptor 2A (Homo sapiens) (P28223 whole entry, looked up): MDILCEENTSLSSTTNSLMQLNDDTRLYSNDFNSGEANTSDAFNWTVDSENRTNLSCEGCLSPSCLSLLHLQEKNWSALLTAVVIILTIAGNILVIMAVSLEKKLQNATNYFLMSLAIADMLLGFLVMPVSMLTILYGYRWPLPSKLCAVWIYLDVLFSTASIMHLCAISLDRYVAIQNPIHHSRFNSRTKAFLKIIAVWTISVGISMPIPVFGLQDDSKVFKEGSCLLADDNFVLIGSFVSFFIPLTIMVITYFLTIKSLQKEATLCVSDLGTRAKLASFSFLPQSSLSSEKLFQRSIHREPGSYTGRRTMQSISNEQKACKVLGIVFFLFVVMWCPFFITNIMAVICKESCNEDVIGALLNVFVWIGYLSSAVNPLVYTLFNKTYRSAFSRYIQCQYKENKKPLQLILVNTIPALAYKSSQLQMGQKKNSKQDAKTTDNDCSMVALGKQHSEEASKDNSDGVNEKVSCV

Row | SMILES | Potency | activity, negative = inhibition
73 | CC(C)COC(=O)c1ccc(N)cc1 | inactive | –
74 | CCCc1cc(C(N)=S)ccn1 | inactive | –
75 | CCCCCCCCCCCCCCO | inactive | –
76 | CCO/C([O-])=N/c1c[n+](N2CCOCC2)no1 | inactive | –
77 | O=C(O)c1ccco1 | inactive | –
78 | CSc1cnccn1 | inactive | –
79 | CCCCCCCOC(C)=O | inactive | –
80 | CCc1cnc(C(=O)O)c(C(=O)O)c1 | inactive | –
81 | NS(=O)(=O)c1ccc(NC(=O)CCC(=O)O)cc1 | inactive | –
82 | COc1ccc(C(=O)CC(=O)c2ccc(C(C)(C)C)cc2)cc1 | inactive | –
83 | CCO[Si](OCC)(OCC)c1ccccc1 | inactive | –
84 | CCC1COC(=O)O1 (centres undefined) | inactive | –
85 | CC(C)(C)c1ccc(CCC=O)cc1 | inactive | –
86 | FC(F)(F)c1cccc(Cl)c1 | inactive | –
87 | Nc1ccc(NCCO)c([N+](=O)[O-])c1 | inactive | –
88 | Cc1cccc(Cl)c1 | inactive | –
89 | CC1=CCC(C(C)C)=CC1 | inactive | –
90 | CC1(C)C(C=C(Cl)Cl)C1C(=O)OCc1cccc(Oc2ccccc2)c1 (centres undefined) | inactive | –
91 | CCCOCCOCCOCCO | inactive | –

Row | SMILES | Potency | activity, negative = inhibition
92 | N=C(N)c1ccc2cc(OC(=O)c3ccc(N=C(N)N)cc3)ccc2c1 | inactive | –
93 | O=[N+]([O-])c1ccc(F)cc1F | inactive | –
94 | CC(=O)N(c1onc(C)c1C)S(=O)(=O)c1ccc(N)cc1 | inactive | –
95 | OC[C@H]1O[C@@H](O[C@H]2[C@H](O)[C@@H](O)[C@H](O)O[C@@H]2CO)[C@H](O)[C@@H](O)[C@H]1O | inactive | –
96 | c1ccc2c(c1)CCC2 | inactive | –
97 | CN(C)c1ccc(/C=C/c2ccc([N+](=O)[O-])cc2)cc1 | – | -0.541% [at 5.62 µM]
98 | NCCC(O)(P(=O)(O)O)P(=O)(O)O | inactive | –
99 | CO[Si](OC)(OC)c1ccccc1 | inactive | –
100 | O=C(c1ccc(Cl)cc1)c1ccc(Cl)cc1 | inactive | –
101 | CC(C)c1cccc(O)c1 | inactive | –
102 | CC(C)CC=O | inactive | –
103 | COc1cccc(OC)c1C(=O)N[C@@H]1C(=O)N2[C@@H]1SC(C)(C)[C@@H]2C(=O)O | inactive | –
104 | O=P(OC(CCl)CCl)(OC(CCl)CCl)OC(CCl)CCl | inactive | –
105 | CC/C=C\CC1=C(C)CCC1=O | inactive | –
106 | CCC(C)S (centres undefined) | – | 36.9% [at 2.12 µM]
107 | c1ccc2c(c1)CCc1ccccc1N2 | inactive | –
108 | CCCCOC(=O)C(C)OC(=O)CCC (centres undefined) | inactive | –
109 | CCCC=O | inactive | –
